Bioassay records: PubChem BioAssay, Broad Institute
The sample as a whole holds a higher share of hits than the screen did.
Tg IFNy HTS = T. gondii growth inhibition under IFN-gamma | Toxoplasma gondii growth in IFN-gamma-treated host cells; hits give low values | activity change, negative = inhibition, % (no concentration beside the values) | actives 3.8% (n = 69,000) | AID 1259416; in the data active means activity change below about -70%, passing the limit was not always enough;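 further: host cells are HeLa cells infected with Toxoplasma gondii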
Active calls of the source: *; ! = a repeat was not active.

`CCc1cccc(NC(=O)c2c(O)c3ccccc3n(-c3ccccc3)c2=O)c1` gave Tg IFNy HTS 56.3.
`COc1c(C)c2c(c(O)c1C/C=C(/C)CCC(=O)O)C(=O)OC2` gave Tg IFNy HTS -76.7*.
For CCc1nc(-c2c(-c3ccccc3)ncn2CCCO)c(C)[nH]1 the results were Tg IFNy HTS 3.1.
CN(C)C(=O)N1CCC(c2nnc3ccc(C(=O)CCN4CCOCC4)cn23)C1 (centres undefined) was read as Tg IFNy HTS 25.3.
`O=C(Cn1nnc(-c2ccccc2)n1)NCc1cc(Cl)c2c(c1)OCCCO2` gave Tg IFNy HTS 2.5.
For CCOC(=O)C1CCN(c2ncc(F)c(N3CCOCC3)n2)CC1 the results were Tg IFNy HTS 52.0.
COc1ccc(S(=O)(=O)N(C)Cc2nc(-c3cccc(Cl)c3)oc2C)cc1 was read as Tg IFNy HTS -98.9*.
Screening Cc1nnnn1-c1ccc(CC(=O)N2CCCCC2CCN2CCCC2)cc1 (centres undefined) returned Tg IFNy HTS 3.3.
For CCCCNC(=O)CN(C)C(=O)c1cccc(-c2ccc(O)cc2)c1 the results were Tg IFNy HTS 1.8.
For O=S(=O)(c1ccc(F)cc1)N1C[C@H]2[C@@H](c3ccccc31)[C@@H](CO)N2Cc1ccccc1Cl the results were Tg IFNy HTS -78.6*.
`C=CCOC1C2CCCC1CN(c1nncs1)C2` (centres undefined) gave Tg IFNy HTS -35.0.
CCOc1ccc(-c2nc3c(s2)CN(C(=O)Nc2cc(C)ccc2OC)CC3)cc1 was read as Tg IFNy HTS -104.5*.
Screening COc1ncccc1-c1ccc(S(N)(=O)=O)cc1F returned Tg IFNy HTS 5.1.
Screening Cc1cccc(-c2nc(C)c(CCNS(=O)(=O)c3ccccc3F)s2)c1 returned Tg IFNy HTS inactive.
Screening Cc1n[nH]c(=O)n1-c1cccc(C(=O)O)c1 returned Tg IFNy HTS 56.6.
`CC(C)Oc1ccc(CN2CCN(Cc3cccc(F)c3)CC2)cc1CO` gave Tg IFNy HTS -6.8.
Screening FC(F)(F)c1cccc(OCc2ccc(-c3ncns3)cc2)c1 returned Tg IFNy HTS -25.4.
COc1ccc(S(=O)(=O)N(C)C[C@H]2OCCCC[C@H](C)Oc3ccc(NC(=O)Cc4ccccc4)cc3C(=O)N([C@H](C)CO)C[C@H]2C)cc1 was read as Tg IFNy HTS -48.5.
Screening CN(C)CCCN(Cc1ccsc1)Cc1ccccn1 returned Tg IFNy HTS -33.3.
CCSc1nc(CC(=O)NCCS(=O)(=O)N(C)C)cs1 was read as Tg IFNy HTS -2.3.
O=C(Cn1ncc2ccccc2c1=O)Nc1ccc2c(c1)CN(Cc1ccccc1)C2 was read as Tg IFNy HTS 2.1.
Screening Cc1csc(NC(=O)Cn2c(=O)ccc3cc(S(=O)(=O)N4CCCC4)ccc32)n1 returned Tg IFNy HTS 10.8.
Screening CCOC(=O)c1sc2sc(-c3ccn[nH]3)c(C)c2c1C returned Tg IFNy HTS -109.6*.
For O=C1CN2Cc3c(ccc(Cl)c3Cl)N=C2N1 the results were Tg IFNy HTS -82.8*!.
Cn1nc(C(F)(F)F)c(-c2ccc(Br)cc2)c1NC(=O)C1CCC1C(=O)O (centres undefined) was read as Tg IFNy HTS -10.4.
`CO[C@H](C(=O)NC1CCN(Cc2cccc(O)c2)CC1)c1ccccc1` gave Tg IFNy HTS -5.5.
Screening COc1ccccc1C(=O)N1CCC2(CC1)Nc1ccc(Cl)cc1-n1cccc12 returned Tg IFNy HTS 61.9.
Screening Cc1cc(-c2cc(O)ccc2Cl)cc2nnc(Nc3ccc(OCCN4CCCC4)cc3)nc12 returned Tg IFNy HTS -91.3*.
Screening Cc1nc(CN2CCc3ncnc(-c4ccc(F)cc4)c3CC2)cs1 returned Tg IFNy HTS -13.2.
CCN(CC)C(=O)CSc1nnc2c(n1)[nH]c1ccc(C)cc12 was read as Tg IFNy HTS 3.5.
COC(=O)c1c(NCc2c(C)noc2C)c2ccccc2[nH]c1=O was read as Tg IFNy HTS 13.8.
`Cc1ccccc1NC(=O)c1nnn(Cc2nc(-c3ccc(Cl)cc3)oc2C)c1C` gave Tg IFNy HTS -44.5.
Screening CCN1c2ccc(C)cc2C(=O)NC12CCN(C(=O)c1ccccc1Cl)CC2 returned Tg IFNy HTS 33.4.
For O=C(CN1CCCC1)N1CCc2ccccc21 the results were Tg IFNy HTS -30.3.
Cc1sc(NC(=O)C(C)C)c(C(=O)N[C@@H]2C[C@@H](CO)N(C)C2)c1C was read as Tg IFNy HTS 0.0.
Screening O=S(=O)(c1ccc(Cl)cc1)N1CCC2(CC1)Nc1ccccc1-n1cccc12 returned Tg IFNy HTS 26.2.
Screening COCC(=O)N1CCc2ncnc(C3CCOC3)c2CC1 (centres undefined) returned Tg IFNy HTS inactive.
Screening Cc1cc(C)cc(NC(=O)c2nc(Nc3ccccc3)c3ccccc3n2)c1 returned Tg IFNy HTS 5.1.
